Compound activity from PubChem BioAssay.
Most compounds without a hit are left out; they make up all but 9% or so of the library.
KinaseGlo FLuc: blocks Kinase-Glo luciferase, a counter-screen artifact. Q27757. Kinase-Glo luciferase, ATP luminescence, 8 min. Potency, µM (highest dose often 38.3 µM), hits mostly inhibitors. 200,000 tested, 0.28% active. AID 1379; also: nearly all actives have a fitted effect of over 60% in size
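Recombinant Kinase-Glo luciferase, 10 uM ATP (linear range), luciferin; imidazole pH 7.2 / KCl / MgCl2 / Tween / BSA buffer; 8 min RT; luminescence.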
HPGD block: HPGD (human) dehydrogenase inhibition; purified HPGD, NADH fluorescence kinetic, PGE2 substrate; Potency, µM, usual class: inhibitors; 150,000 tested, 4.3% active; AID 894; active = well fitted inhibition curve with a large enough effect, not every such curve was filed as active; inconclusive = small, poorly fitted or top-dose-only effect, or another doubt; inactive = no such curve, though single readings can be large or run the other way
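NADH formation kinetics: reaction with 30 uM PGE2 and 1 mM NAD+ (final), 20 nM enzyme, Tris-HCl pH 8 with Tween 20, after 15 min compound preincubation at room temperature. Fluorescence change, last versus first of five reads.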
ALDH1A1 block: inhibitors of human aldehyde dehydrogenase 1A1; 220,000 tested, 7.3% active; Potency, µM (series often up to 75.3 µM), hits mostly inhibitors; Purified ALDH1A1, NADH fluorescence, propionaldehyde substrate; active = well fitted inhibition curve with a large enough effect, not every such curve was filed as active; inconclusive = small, poorly fitted or top-dose-only effect, or another doubt; inactive = no such curve, though single readings can be large or run the other way
Target sequence (P00352 whole entry, looked up): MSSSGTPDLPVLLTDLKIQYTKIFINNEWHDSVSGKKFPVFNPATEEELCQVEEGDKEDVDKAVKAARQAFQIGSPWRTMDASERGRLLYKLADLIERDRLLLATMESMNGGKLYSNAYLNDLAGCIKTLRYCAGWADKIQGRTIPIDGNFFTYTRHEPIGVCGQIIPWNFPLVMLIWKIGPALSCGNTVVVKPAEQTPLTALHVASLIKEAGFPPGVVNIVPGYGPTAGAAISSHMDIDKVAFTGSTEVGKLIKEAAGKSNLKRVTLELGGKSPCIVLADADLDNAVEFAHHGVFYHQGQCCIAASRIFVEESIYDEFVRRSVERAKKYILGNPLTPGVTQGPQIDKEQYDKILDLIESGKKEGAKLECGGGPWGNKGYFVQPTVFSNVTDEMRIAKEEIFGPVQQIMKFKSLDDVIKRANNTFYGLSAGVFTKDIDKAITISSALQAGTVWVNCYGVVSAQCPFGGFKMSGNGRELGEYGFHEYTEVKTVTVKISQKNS
HTT cytoprotect: protects HTT-Q103 PC12 cells, measured by ATP; Potency, µM (titrated, usually from 56.4 µM), usual class: activators; AID 1471; 230,000 tested, 0.14% active; PC12 HTT-Q103 induced, cytoprotection, ATP luminescence, 40 h; also: nearly all actives have a fitted effect of over 45% in size
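Stable PC12 Q103-GFP cells in serum-supplemented, phenol red-free DMEM; induction by tebufenozide at 100 nM final; compound dose series; cell viability quantified luminescently from ATP.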
HttQ103 aggreg: reduces HttQ103-GFP aggregates in PC12 cells. PC12 HttQ103-GFP aggregates, Acumen cytometry, 40 h. Potency, µM (doses to about 46.1 µM), most hits filed as inhibitors. 220,000 tested, 1.1% active. AID 1688; also: nearly all actives have a fitted effect of over 60% in size
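Inducible Q103 Huntingtin exon 1–GFP PC12 line, 1500 cells/well in phenol red free DMEM with 5% equine and 5% calf serum. Tebufenozide 100 nM induced expression; compounds titrated; aggregates quantified by cytometry.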
LMNA splice mod: LMNA splicing modulation; HeLa LMNA splicing GFP/RFP minigene ratio, 48 h; Potency, µM (highest dose often 46.1 µM), actives largely listed as inhibitors; 200,000 tested, 0.01% active; active = well fitted inhibition curve with a large enough effect in the signal ratio, with a control signal flat, not every such curve was filed as active; inconclusive = small, poorly fitted or top-dose-only effect, or effect the other way, or a change in a side signal; the % refers to the signal ratio
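S3 HeLa stable clones carrying a lamin A-EGFP splicing minigene plus DsRed2 were seeded at 600 cells/well in Opti-MEM with 2% FBS, pin-dosed and incubated 48 h at 37°C. Acumen cytometry (488 nm) gave the GFP/RFP total-intensity ratio.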
Numbers stand for hits; n = inactive; u = inconclusive; x = no result shown; [ ] = another dose, or the depositor's remark. Unless noted, calls follow the shape of the dose curve; as a rule, active = well fitted curve in the direction sought with a large enough effect; inconclusive = small, poorly fitted or top-dose-only effect, or another doubt; inactive = no such curve, though single readings can be large; an effect the other way counts as inactive or inconclusive.

SMILES	KinaseGlo FLuc	HPGD block	ALDH1A1 block	HTT cytoprotect	HttQ103 aggreg	LMNA splice mod
Cc1cccc(NS(=O)(=O)c2ccc3nc(-c4ccccc4)[nH]c3c2)c1C	n	n	n	n[10 µM]	n	u
NC(=O)C1CCCN(C(=S)NCc2ccc3c(c2)OCO3)C1 (configuration not stated)	n	x	25.1µM	n	n	x
Cc1[nH][nH]c(=O)c1C(c1c(C)[nH][nH]c1=O)c1cn(Cc2cccc3ccccc23)c2ccccc12	n	n	0.32µM	n	n	n
O=C1CCCC2=C1C(Cc1ccccc1)C1=C(CCCC1=O)O2	n	n	n	n[10 µM]	u	n
Cc1cc(C(=O)COC(=O)CC2Sc3ccccc3NC2=O)c(C)n1-c1ccccc1 (configuration not stated)	n	n	u	n[10 µM]	n	n
CC(=O)n1nc(-c2ccco2)nc1SCc1ccccc1	n	13µM	n	n[10 µM]	n	n
O=C(O)COc1ccccc1/C=N/NC(=O)CSc1nnc(SCc2ccc(Cl)cc2)s1	x	x	x	n[10 µM]	n[9.22 µM]	x
Cc1ccc(S(=O)(=O)Nc2ccc(NC(=O)c3cccnc3)cc2)cc1	n	x	14µM	n[10 µM]	n[9.22 µM]	x
O=C(Nc1ccc(-c2nc3ccccc3[nH]2)cc1)c1ccccc1NS(=O)(=O)c1ccc(F)cc1	n	u	u	n[10 µM]	n	u
Cc1ccc(S(=O)(=O)NCCCCCC(=O)Nc2ccccn2)cc1	n	n	22.4µM	n	n	n
O=C(CN1CCN(C(=O)c2ccco2)CC1)Nc1cc(Cl)ccc1Cl	n	n	n	n	n	n
CCOC(=O)c1c(N)sc2c1CCS(=O)(=O)C2	n	40µM	28µM	n	n	n
O=C(Nc1ccccc1C(=O)O)c1ccc(NC(=O)c2ccc(Br)o2)cc1	n	18µM	u	2.2µM	n[1.84 µM]	n
Cc1cccc(C)c1NC(=O)c1ccc([N+](=O)[O-])s1	n	n	n	n[10 µM]	u	u
S=C(Nc1ccccc1)Nc1ccccc1-n1cccc1	x	x	n	n[10 µM]	n[9.22 µM]	x
O=c1oc2ccccc2cc1-c1nc2c(s1)CCCC2	11µM	u	u	n	n	u
COc1ccccc1N1CCN(C(=O)C2CCN(S(=O)(=O)c3ccc(F)cc3)CC2)CC1	n	n	n	n	n	u
Cc1ccc(C(=O)CSc2nnc(-c3ccco3)n2C)cc1	n	x	n	x	x	u
O=C(Nc1ccc(Cc2ccncc2)cc1)C1CCC(N2C(=O)C3C4C=CC(C5CC45)C3C2=O)CC1 (configuration not stated)	n	n	u	n	u	u
O=C1C2C(C(=O)N1/N=C/c1cccc([N+](=O)[O-])c1)C1C=CC2C12CC2 (configuration not stated)	n	16µM	16µM	x	n	n
Cc1ccc(/C=N/n2c(-c3cccnc3)n[nH]c2=S)s1	n	13µM	u	n[10 µM]	n	n
O=C(COc1ccc(Cl)cc1)N1CCCCC1	n	25.1µM	n	n	n	n
COc1ccc(C(=O)Nc2cccc(OC)c2)cc1	7.9µM	n	u	n	n	n
CCOC(=O)c1cn(CC)c2ccc(S(=O)(=O)N3CCC(C)CC3)cc2c1=O	n	16µM	n	n[0.074 µM]	n	n
CC(=O)n1c2ccccc2c2c(C#N)c(N3CCCCC3)sc21	x	x	x	n[0.074 µM]	x	x
SMILES	KinaseGlo FLuc	HPGD block	ALDH1A1 block	HTT cytoprotect	HttQ103 aggreg	LMNA splice mod
c1ccc(-c2csc(Nc3cccnc3)n2)nc1	n	n	n	n[0.074 µM]	u	n
C=CCn1c(COc2ccccc2F)nnc1SCC(=O)NC(=O)NCc1ccco1	n	n	u	n	n	n
CC(=O)Nc1ccc(S(=O)(=O)Nc2ccc(S(=O)(=O)N3CCCCCC3)cc2)cc1	n	n	4µM	n[0.074 µM]	n	n
C/C(=N\Nc1cc(C)nc(-c2ccccc2)n1)c1cccc([N+](=O)[O-])c1	n	x	13µM	n[10 µM]	n[9.22 µM]	x
COc1ccc(N2C(=O)CC(N3CCOCC3)C2=O)cc1 (configuration not stated)	n	n	25.1µM	n	n	n
Fc1ccc(-c2nnc(CN3CCC(c4nc5ccccc5s4)CC3)o2)cc1	n	n	n	n	11µM	u
COc1ccccc1NS(=O)(=O)c1cccc(C(=O)NN=C2CCCC2)c1	n	x	13µM	n[10 µM]	u	x
CCC(=O)Nc1sc2c(c1C(=O)N(C)C)CCCCC2	n	n	u	n[10 µM]	u	n
NS(=O)(=O)c1ccc(NC(=S)NCc2ccccc2Cl)cc1	n	n	25.1µM	n[10 µM]	n	n
Cc1ccc(OCC(=O)N/N=C/c2ccncc2)cc1C	x	x	n	n[10 µM]	n[9.22 µM]	n
CCc1nnc(NS(=O)(=O)c2ccc(NC(=O)OC)cc2)s1	n	n	n	n[0.074 µM]	n	n
CSc1ccc(C(=O)C2CCCN(C(=O)c3ccsc3)C2)cc1 (configuration not stated)	n	x	5µM	n[10 µM]	n[9.22 µM]	x
CC(C)N1CCN(C2CSCCSC2)CC1CCO (configuration not stated)	x	x	x	n[10 µM]	n[9.22 µM]	x
CCCC(C(=O)OCC)P(=O)(c1ccccc1)c1ccccc1 (configuration not stated)	n	n	n	n[10 µM]	n	n
COc1ccc(-c2cnn3c(N)c(S(=O)(=O)c4ccccc4)cnc23)cc1	n	20µM	n	n[10 µM]	n	n
Cc1ccc(CNC(=O)C(Cc2ccccc2)NS(=O)(=O)c2ccc(Br)s2)cc1 (configuration not stated)	n	n	n	x	25µM	u
CC(=O)c1cc2c(cc1NC(=O)CSc1nc3ccccc3o1)OCO2	n	n	u	n	n	n
COCCCn1c(SCc2cccc(C(F)(F)F)c2)nc2cc(OC)c(OC)cc2c1=N	n	u	u	n	n	u
COc1ccc(OC)c(NC(=O)C2CC(=O)N(c3ccc(Br)cc3)C2)c1 (configuration not stated)	n	n	n	n[10 µM]	n	n
CN(C)c1ccc(/C=C2\C(=N)N3C(=NC2=O)Sc2cc(S(C)(=O)=O)ccc23)cc1	x	x	x	n[10 µM]	n[9.22 µM]	x
CC1Cc2ccccc2N1CC(=O)Nc1ccc(Cl)c(S(=O)(=O)N(C)C)c1 (configuration not stated)	n	x	u	n	n	n[9.22 µM]
CCN(CC)S(=O)(=O)c1ccc(N2CCOCC2)c(NC(=O)c2ccc(C#N)cc2)c1	n	x	20µM	n	n	x
CNC(=S)N/N=C(\C)c1cccc([N+](=O)[O-])c1	n	n	13µM	n[1.9 µM]	n	n
COc1ccc(C(Nc2ccccn2)c2oc(CO)cc(=O)c2O)cc1 (configuration not stated)	n	u	u	x	n	n
CC1=CC(C)(C)Nc2ccccc21	n	n	u	n	n	n[0.0737 µM]
